# Source: PubChem BioAssay (NCATS)
# Values joined by “and” are separate entries in the source; they are usually repeats but may differ in a detail not shown here. Equal values may be shown once. Results filed as inconclusive are left out. Active and inactive are the calls of the source. Calls follow the shape of the dose curve; as a rule, active = well fitted curve in the direction sought with a large enough effect; inconclusive = small, poorly fitted or top-dose-only effect, or another doubt; inactive = no such curve, though single readings can be large; an effect the other way counts as inactive or inconclusive.
# Columns and labels:
# [1] = Viability qHTS for spleen associated tyrosine kinase inhibitor (SYKi) naive MV4-11 cells (AID 1963823); also: nearly all actives have a fitted effect of over 40% in size
# Procedure, shortened: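 SYKi-naive MV4-11 AML cells, 500 per well, were exposed to library compounds for 72 hr at 37 C, 5% CO2. Viability was then read by CellTiter-Glo luminescence after 10 min at room temperature.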
# [2] = Viability qHTS for spleen associated tyrosine kinase inhibitor (SYKi) drug resistant MV4-11 cells (AID 1963824); also: nearly all actives have a fitted effect of over 35% in size
# Procedure, shortened: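 SYK-inhibitor-resistant MV4-11 AML cells were seeded at 500 per well onto compound and cultured 72 hours (37 °C, 5% CO2). CellTiter-Glo was then added, and after 10 min at room temperature, luminescence gave viability.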
# [3] = Cellular viability qHTS for adrenocortical cancer (ACC) cell line SW-13 (AID 1963989); details: SW-13 ACC cells viability, CellTiter-Glo, 48 h; activity (max response): active compounds read low; also: nearly all actives have a fitted effect of over 65% in size;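 as to activity (max response): cells grown in serum-free medium with ITS supplement; % is scaled to controls: 0 for no effect and ±100 for the full control effect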
# Procedure, shortened: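 Luminescent ATP read-out (CellTiter-Glo, 20 min at room temperature) measured metabolically competent SW-13 cells after 48 h compound treatment. Final concentrations spanned up to 46 uM; bortezomib served as positive control.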
# [4] = Cellular viability qHTS for adrenocortical cancer (ACC) cell line NCI-H295R (AID 1963990); also: nearly all actives have a fitted effect of over 60% in size
# Procedure, shortened: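 IC50 and maximal efficacy derive from four-parameter logistic modelling of titration curves, with reads scaled between DMSO-only wells (0%) and doxorubicin hydrochloride (100% inhibition). Compounds spanned up to 46 uM over 48 h.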
# Potency is read from the fitted curve at half-maximal effect.
Structure (SMILES),Potency [1],Potency [2],Potency [3],Potency [4],activity (max response) [3]
C=CCNc1c(O)cc2c(O)c1C[C@@H](C)C[C@H](OC)[C@H](O)[C@@H](C)/C=C(/C)[C@H](OC(N)=O)[C@@H](OC)/C=C\C=C(\C)C(=O)N2,0.132 µM (active),0.417 µM (active),3.16 µM (active),10 µM (active),–
Nc1ccc(S(=O)(=O)Nc2ccccn2)cc1,inactive,inactive,–,inactive,6.67% (inactive)
CC(C(=O)O)c1ccc(C(=O)c2ccccc2)s1 (stereo not drawn),inactive,inactive,–,inactive,-5.09% (inactive)
CC(C)NCCCC1(C(N)=O)c2ccccc2-c2ccccc21,inactive,inactive,–,inactive,9.8% (inactive)
Cc1ccc([N+](=O)[O-])cc1S(=O)(=O)N(C)/N=C/c1cnc2ccc(Br)cn12,16.4 nM (active) and 26.3 nM (active),16.4 nM (active) and 46.8 nM (active),0.282 µM (active),0.282 µM (active),–
CCC(=C/[C@H](C)C/C=C/C(C)=C/[C@@H](C)C(=O)[C@@H](C)[C@H](O)[C@@H](C)C/C(C)=C/C(=O)O)/C=C/[C@@H]1OC(=O)C=C[C@@H]1C,0.0019 µM (active),0.0021 µM (active),0.0251 µM (active),0.01 µM (active),–
CNC(=O)[C@H](Cc1c[nH]c2ccccc12)NC(=O)[C@@H](CC(=O)NO)CC(C)C,9.34 µM (active),10.5 µM (active),–,inactive,-15.7% (inactive)
CCO[C@@H]1OC(=O)C[C@@H]1NC(=O)[C@@H]1CCCN2C(=O)CC[C@H](NC(=O)c3nccc4ccccc34)C(=O)N12,inactive,inactive,–,inactive,-8.71% (inactive)
Oc1ccccc1,inactive,inactive,–,inactive,8.68% (inactive)
NC(=O)/C(=C/n1cnc(-c2cc(C(F)(F)F)cc(C(F)(F)F)c2)n1)c1cncnc1,0.132 µM (active),0.235 µM (active),3.98 µM (active),3.16 µM (active),–
O=C(NCCCNC(=O)c1ccc[nH]c1=O)c1cc(-c2ccccc2)on1,4.68 µM (active),4.68 µM (active),22.4 µM (active),15.8 µM (active),–
CSc1ccc2c(c1)N(CCC1CCCCN1C)c1ccccc1S2 (stereo not drawn),15 µM (active),13.3 µM (active),16.4 µM (active),4.61 µM (active),–
CC[C@]1(O)CC2CN(CCc3c([nH]c4ccccc34)[C@@](C(=O)OC)(c3cc4c(cc3OC)N(C)[C@H]3[C@@](O)(C(=O)OC)[C@H](OC(C)=O)[C@]5(CC)C=CCN6CC[C@]43[C@@H]65)C2)C1 (stereo partly drawn),0.0332 µM (active),65.1 nM (active) and 33.2 nM (active),0.282 µM (active),14.1 µM (active),–
Cc1cc(C)cc(OCC2CNC(=O)O2)c1 (stereo not drawn),inactive,inactive,–,inactive,4.02% (inactive)
Cc1noc(C)c1-c1ccc(-c2cc(C(N)=O)c(NC(N)=O)s2)c(O[C@H]2CCNC2)c1,2.31 µM (active),3.26 µM (active),–,inactive,-22.5% (inactive)
CCCCC(CC)CNC(=O)CC(C)OC(=O)CCC(=O)O (stereo not drawn),inactive,inactive,–,inactive,-6.84% (inactive)
Cc1cc(O[C@@H](CCC(F)(F)F)c2ccc(C(=O)NCCC(=O)O)cc2)cc(C)c1-c1ccc(C(C)(C)C)cc1,13.2 µM (active),9.34 µM (active),25.1 µM (active),22.4 µM (active),–
Cc1ccc2c(Cl)cc(Cl)c(O)c2n1,inactive,inactive,–,inactive,9.37% (inactive)
Cc1ccc(-c2nc(N)nc3c2nnn3Cc2cccc(CO[C@H]3CCOC3)n2)o1,inactive,16.6 µM (active),–,inactive,-12.5% (inactive)
Cc1ccc(C(C)OC(=O)C2(C)CCC(C(=O)O)C2(C)C)cc1 (stereo not drawn),inactive,inactive,–,inactive,8.64% (inactive)
CN1CCN(c2ccc3nc(-c4cc(C(C)(C)C)c(OCCCC(=O)NCCCN=[N+]=[N-])c(C(C)(C)C)c4)[nH]c3c2)CC1,5.25 µM (active),5.25 µM (active),3.98 µM (active),3.16 µM (active),–
COc1ccc2c(c1)[C@]1(C[C@H]1c1ccc3c(/C=C/c4ccc(CN5C[C@@H](C)O[C@@H](C)C5)cc4)n[nH]c3c1)C(=O)N2,0.105 µM (active),0.332 µM (active),14.1 µM (active),6.31 µM (active),–
